Results filed as inconclusive are left out. Active and inactive are the calls of the source. Unless noted, calls come from the whole dose curve; as a rule, active = well fitted curve in the direction sought with a large enough effect in the repeat runs; inconclusive = weak or mixed curves; inactive = no such curve, though single readings can be large; an effect the other way counts as inactive or inconclusive.
Assays:
[1] = qHTS assay for small molecule agonists of the p53 signaling pathway (AID 651631; calls by dose curve; note: nearly all actives have a fitted effect of over 15% in size; note: potency is the fitted concentration of half-maximal effect)
Outline: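 Stably transfected HCT-116 cells (beta-lactamase behind p53 response elements) get compounds after a 5 h settling period; 16 h later at 37 °C, FRET substrate is loaded and fluorescence read after 2 h.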

[2] = qHTS assay for small molecules that induce genotoxicity in human embryonic kidney cells expressing luciferase-tagged ATAD5 (AID 651632); note: nearly all actives have a fitted effect of over 15% in size
Outline: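 Genotoxicity read-out via ATAD5-luciferase: HEK293T cells, 16 hr compound incubation at 37C, Amplite detection.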

[3] = qHTS assay for small molecule agonists of the p53 signaling pathway - cell viability (AID 651633; calls by dose curve;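 note: p53RE-bla HCT reporter cells with a stable beta-lactamase p53 reporter; series mostly up to about 83 µM; nearly all actives have a fitted effect of over 30% in size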)
Outline: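 Viability counter-read: CellTiter-Glo luminescence (30 min, room temperature) in the same p53RE-bla plates. These plates had been exposed to compounds for 16 h at 37 C.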

[4] = qHTS assay for small molecules that induce genotoxicity in human embryonic kidney cells expressing luciferase-tagged ATAD5 - cell viability (AID 651634; calls by dose curve; note: nearly all actives have a fitted effect of over 25% in size)
Outline: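 Live-cell protease activity (CellTiter-Fluor, fluorescence) indicates viability. HEK293T cells with luciferase-tagged ATAD5; 15.5 hr compound treatment at 37C.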

[5] = qHTS assay for small molecule disruptors of the mitochondrial membrane potential - cell viability (AID 720634; calls by dose curve;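 note: human HepG2 liver cancer cells; series mostly up to about 83 µM; nearly all actives have a fitted effect of over 20% in size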)
Outline: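 Human hepatoma HepG2 cells were treated for 1 hr with test chemicals, then given m-MPI dye and CellTiter-Glo. Cell viability reflects luminescence proportional to cellular ATP.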

[6] = qHTS assay for small molecule disruptors of the mitochondrial membrane potential (AID 720635); note: potency is the fitted concentration of half-maximal effect
Outline: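 Mitochondrial membrane potential tracked with Mito-MPS dye, red aggregates (ex 540/em 590 nm) against green monomers (ex 490/em 535 nm). Compound treatment 1 hr at 37C, dye 30 min in HepG2.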

[7] = qHTS assay to test for compound auto fluorescence at 590 nm (red) in HepG2 cells (AID 720674)
Outline: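 We screened compounds on adherent HepG2 cells, incubating them for an hour at 37 C in 5% CO2 before reading emission at 590 nm under 540 nm excitation; values reflect equivalence to Rose Bengal sodium fluorescence.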

[8] = qHTS assay to test for compound auto fluorescence at 535 nm (green) in HepG2 cells (AID 720675)
[9] = qHTS assay to test for compound auto fluorescence at 460 nm (blue) in HEK293 cells (AID 720678)
Outline: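 HEK293 cells (2,000 per well, medium with 10% dialyzed FBS) attached for 4-5 hr at 37C, then received compound and stood overnight at 37C, 5% CO2. Blue fluorescence was read at Ex/Em 405/460 nm and expressed relative to triamterene.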

[10] = qHTS assay to test for compound auto fluorescence at 590 nm (red) in HEK293 cells (AID 720679)
Outline: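 HEK293 cells (2,000/well, medium with 10% dialyzed FBS) attached for 4-5 hr at 37C, received 23 nL compound and were incubated overnight at 37C, 5% CO2. Red fluorescence was then read at 540/590nm Ex/Em, referenced to Rose Bengal sodium.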

[11] = qHTS assay to test for compound auto fluorescence at 535 nm (green) in HEK293 cells (AID 720680)
[12] = qHTS assay to test for compound auto fluorescence at 460 nm (blue) in HEK293 cell free culture (AID 720681)
Outline: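 Blue fluorescence (Ex 405/Em 460 nm, triamterene-equivalent) was read immediately after pin transfer of compound or DMSO into medium (DMEM, 10% FBS) without cells.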

[13] = qHTS assay to test for compound auto fluorescence at 535 nm (green) in HEK293 cell free culture (AID 720682)
Outline: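 Using fluorescein as calibrant, autofluorescence was quantified at 485/535 nm in cell-free DMEM containing 10% FBS after pintool addition of compound or vehicle.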

[14] = qHTS assay to test for compound auto fluorescence at 590 nm (red) in HEK293 cell free culture (AID 720683)
Outline: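 Red-channel autofluorescence of compounds in culture medium (DMEM, 10% FBS), no cells, measured at 540/590 nm. Rose Bengal sodium is the reference fluorophore for equivalence.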

[15] = qHTS assay to test for compound auto fluorescence at 590 nm (red) in HepG2 cell free culture (AID 720684)
Outline: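 Steps: dispense MEM/10% FBS medium, no cells; pin compound or DMSO vehicle; read red channel, Ex/Em 540/590 nm. Output given as Rose Bengal sodium equivalents.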

[16] = qHTS assay to test for compound auto fluorescence at 460 nm (blue) in HepG2 cell free culture (AID 720685)
Outline: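 Compound (23 nL) or DMSO pinned into cell-free MEM with 10% FBS; blue fluorescence read at 405/460 nm excitation/emission, expressed as auto-fluorescence equivalency to triamterene.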

[17] = qHTS assay to test for compound auto fluorescence at 535 nm (green) in HepG2 cell free culture (AID 720686)
[18] = qHTS assay to test for compound auto fluorescence at 460 nm (blue) in HepG2 cells (AID 720687)
Outline: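 Blue-channel autofluorescence (Ex/Em 405/460 nm, triamterene-equivalent) was measured after 1 hr compound exposure at 37 C, 5% CO2. Cells were HepG2, plated overnight at 37 C in MEM plus 10% FBS.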

[19] = biological target: Glucocorticoid receptor (Homo sapiens) (UniProt P04150); assay: qHTS assay to identify small molecule agonists of the glucocorticoid receptor (GR) signaling pathway (AID 720691; active = well fitted activation curve with a large enough effect in the signal ratio in the repeat runs, not every such curve was filed as active; the % refers to the signal ratio)
Chain of Glucocorticoid receptor (Homo sapiens) (P04150 whole entry, looked up): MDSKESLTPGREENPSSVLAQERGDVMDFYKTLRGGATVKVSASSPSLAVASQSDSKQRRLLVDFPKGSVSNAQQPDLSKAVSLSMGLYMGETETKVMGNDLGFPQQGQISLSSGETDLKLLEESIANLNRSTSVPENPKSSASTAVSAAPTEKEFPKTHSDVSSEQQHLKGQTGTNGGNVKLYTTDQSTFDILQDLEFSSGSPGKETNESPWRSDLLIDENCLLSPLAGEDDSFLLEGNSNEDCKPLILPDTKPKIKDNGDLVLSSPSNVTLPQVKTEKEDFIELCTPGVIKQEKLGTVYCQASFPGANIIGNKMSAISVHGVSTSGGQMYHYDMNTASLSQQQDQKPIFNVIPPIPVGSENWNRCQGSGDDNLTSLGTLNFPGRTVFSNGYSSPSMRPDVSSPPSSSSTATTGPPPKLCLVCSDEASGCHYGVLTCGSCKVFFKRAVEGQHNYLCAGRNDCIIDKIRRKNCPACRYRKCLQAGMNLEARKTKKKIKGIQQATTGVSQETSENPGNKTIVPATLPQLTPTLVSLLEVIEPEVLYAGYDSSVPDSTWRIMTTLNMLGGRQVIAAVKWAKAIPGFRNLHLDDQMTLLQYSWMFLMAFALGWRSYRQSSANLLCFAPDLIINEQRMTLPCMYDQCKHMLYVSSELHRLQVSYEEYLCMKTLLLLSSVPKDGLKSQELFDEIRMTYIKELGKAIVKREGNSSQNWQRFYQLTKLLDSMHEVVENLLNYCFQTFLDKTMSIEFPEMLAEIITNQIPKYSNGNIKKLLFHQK
Outline: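 Beta-lactamase reporter activity, read as fluorescence intensity, was measured in GR-bla HeLa cells exposed to compounds for 18 h at 37 C and then loaded with LiveBLAzer B/G FRET substrate for 2 h at room temperature.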

[20] = biological target: Glucocorticoid receptor (Homo sapiens) (UniProt P04150); assay: qHTS assay to identify small molecule antagonists of the glucocorticoid receptor (GR) signaling pathway (AID 720692; active = well fitted inhibition curve with a large enough effect in the signal ratio in the repeat runs, not every such curve was filed as active; the % refers to the signal ratio; note: potency is the fitted concentration of half-maximal effect)
Outline: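 Fluorescence from cleaved LiveBLAzer B/G FRET substrate reports GRE-driven beta-lactamase in HeLa cells; compounds are tested against 5 nM dexamethasone (final) over 18 h at 37 C, substrate incubation 2 h at room temperature.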
% is set by controls: 0 for no effect and ±100 for the full control effect.

CC(C)[N+](C)(CCC(C(N)=O)(c1ccccc1)c1ccccc1)C(C)C
inactive: Potency [1] | outcome [2] | Potency [3] | Potency [4] | Potency [5] | Potency [6] | fluorescence, relative to Rose Bengal [7] -0.328% [at 18.6 µM] | fluorescence, % of fluorescein control [8] -0.0469% [at 18.6 µM] | fluorescence, % of triamterene [9] 0.0132% [at 18.6 µM] | fluorescence, % of fluorescent control [10] -0.12% [at 18.6 µM] | fluorescence, % of fluorescein [11] 0.0067% [at 18.6 µM] | fluorescence, % of fluorescent control [12] 0.0496% [at 18.6 µM] | activity change [13] -0.0088% [at 18.6 µM] | fluorescence, % of fluorescent control [14] 0.0889% [at 18.6 µM] | fluorescence, % of Rose Bengal [15] 0.379% [at 18.6 µM] | fluorescence, % of fluorescent control [16] -0.0402% [at 18.6 µM] | fluorescence, % of fluorescein control [17] 0.0122% [at 18.6 µM] | fluorescence, % of fluorescent control [18] -0.0322% [at 18.6 µM] | Potency [19] | Potency [20]

CC(C)(C1CCC(O)CC1)C1CCC(O)CC1 (stereo not drawn)
active: Potency [6] 7.7 µM
inactive: Potency [1] | outcome [2] | Potency [3] | Potency [4] | Potency [5] | outcome [7] | outcome [8] | outcome [9] | outcome [10] | outcome [11] | outcome [12] | outcome [13] | outcome [14] | outcome [16] | outcome [17] | outcome [18]

CC#Cc1cc(C)nc(Nc2ccccc2)n1
active: Potency [6] 27.3 µM | Potency [20] 54.9 µM
inactive: Potency [1] | outcome [2] | Potency [3] | Potency [4] | Potency [5] | outcome [7] | outcome [8] | outcome [9] | outcome [10] | outcome [11] | outcome [12] | outcome [13] | outcome [14] | outcome [15] | outcome [16] | outcome [17] | outcome [18] | Potency [19]

CCCC(C)(COC(N)=O)COC(N)=O
inactive: Potency [1] | outcome [2] | Potency [3] | Potency [4] | Potency [5] | Potency [6] | outcome [7] | outcome [8] | outcome [9] | outcome [10] | outcome [11] | outcome [12] | outcome [13] | outcome [14] | outcome [15] | outcome [16] | outcome [17] | outcome [18]

Cn1c(CCCC(=O)O)nc2cc(N(CCCl)CCCl)ccc21
active: Potency [1] 26.6 µM
inactive: outcome [2] | Potency [3] | Potency [4] | Potency [5] | Potency [6] | outcome [7] | outcome [8] | outcome [9] | outcome [10] | outcome [11] | outcome [12] | outcome [13] | outcome [14] | outcome [15] | outcome [16] | outcome [17] | outcome [18] | Potency [20]

CCC(C(N)=O)N1CCCC1=O (stereo not drawn)
inactive: Potency [1] | outcome [2] | Potency [3] | Potency [4] | Potency [5] | Potency [6] | outcome [7] | outcome [8] | outcome [9] | outcome [10] | outcome [11] | outcome [12] | outcome [13] | outcome [14] | outcome [15] | outcome [16] | outcome [17] | outcome [18]

ClC(Cl)(Cl)Cl
inactive: Potency [1] | outcome [2] | Potency [3] | Potency [4] | Potency [5] | Potency [6] | outcome [7] | outcome [8] | outcome [9] | outcome [10] | outcome [11] | outcome [12] | outcome [13] | outcome [14] | outcome [15] | outcome [16] | outcome [17] | outcome [18]

Oc1ccc(Cc2ccc(O)cc2)cc1
active: Potency [6] 54.9 µM
inactive: Potency [1] | outcome [2] | Potency [3] | Potency [4] | Potency [5] | outcome [7] | outcome [8] | outcome [9] | outcome [10] | outcome [11] | outcome [12] | outcome [13] | outcome [14] | outcome [15] | outcome [16] | outcome [17] | outcome [18] | Potency [20]

N=C(N)[Se]
inactive: Potency [1] | outcome [2] | Potency [3] | Potency [4] | Potency [5] | Potency [6] | outcome [7] | outcome [8] | outcome [9] | outcome [10] | outcome [11] | outcome [12] | outcome [13] | outcome [14] | outcome [15] | outcome [16] | outcome [17] | outcome [18] | Potency [19]

O=C(Cl)/C=C/C(=O)Cl
inactive: Potency [1] | outcome [2] | Potency [3] | Potency [4] | Potency [5] | Potency [6] | outcome [7] | outcome [8] | outcome [9] | outcome [10] | outcome [11] | outcome [12] | outcome [13] | outcome [14] | outcome [15] | outcome [16] | outcome [17] | outcome [18] | Potency [19] | Potency [20]

C=CC1(C)OC(=O)N(c2cc(Cl)cc(Cl)c2)C1=O (stereo not drawn)
active: Potency [6] 54.5 µM
inactive: Potency [1] | outcome [2] | Potency [3] | Potency [4] | Potency [5] | outcome [7] | outcome [8] | outcome [9] | outcome [10] | outcome [11] | outcome [12] | outcome [13] | outcome [14] | outcome [15] | outcome [16] | outcome [17] | outcome [18] | Potency [19] | Potency [20]

O=C(Cl)OCc1ccccc1
inactive: Potency [1] | outcome [2] | Potency [3] | Potency [4] | Potency [5] | Potency [6] | outcome [7] | outcome [8] | outcome [9] | outcome [10] | outcome [11] | outcome [12] | outcome [13] | outcome [14] | outcome [15] | outcome [16] | outcome [17] | outcome [18] | Potency [20]

CC(Cl)(Cl)Cl
inactive: Potency [1] | outcome [2] | Potency [3] | Potency [4] | Potency [5] | outcome [7] | outcome [8] | outcome [9] | outcome [10] | outcome [11] | outcome [12] | outcome [13] | outcome [14] | outcome [15] | outcome [16] | outcome [18]
